In all, about 360,000 compounds went through this assay and about 810 (0.23%) were called active. The sample as a whole holds a higher share of actives than the screen did. A number with no mark means an inactive call. Rule as the data show it: active = potentiation above about 50%; inconclusive = mostly about 30% to 49%; inactive = weaker than that.

Among the data in PubChem BioAssay AID624464 (National Center for Advancing Translational Sciences (NCATS), 2012) are potentiation values, retold here.

D(2) dopamine receptor (Homo sapiens), sequence (P14416 whole entry, looked up): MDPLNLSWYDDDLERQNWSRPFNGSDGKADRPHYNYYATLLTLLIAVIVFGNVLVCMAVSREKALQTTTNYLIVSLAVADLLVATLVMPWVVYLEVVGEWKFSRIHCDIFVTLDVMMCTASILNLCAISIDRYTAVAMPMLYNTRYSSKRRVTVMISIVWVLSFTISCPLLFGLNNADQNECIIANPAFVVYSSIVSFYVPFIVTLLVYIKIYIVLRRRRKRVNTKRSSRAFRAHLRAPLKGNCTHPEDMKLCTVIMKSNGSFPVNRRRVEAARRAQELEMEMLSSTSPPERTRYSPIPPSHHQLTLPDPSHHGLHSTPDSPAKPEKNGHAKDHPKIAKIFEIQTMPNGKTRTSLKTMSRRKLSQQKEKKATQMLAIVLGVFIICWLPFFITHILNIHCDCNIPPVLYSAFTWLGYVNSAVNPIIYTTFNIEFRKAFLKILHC

The test addresses D(2) dopamine receptor (Homo sapiens) (UniProt P14416). The test is described as follows: Beta-Arrestin HTS for Positive Allosteric Modulators of the Human D2 Dopamine Receptor: Potentiators. To be noted: DiscoveRx D2 beta-arrestin cells, luminescence, 90 min; stronger effect = higher value; 100% = 57 uM dopamine signal. The source says:
There is great interest in identifying small molecule ligands for G-protein coupled receptors (GPCRs) as nearly 50% of all FDA-approved drugs target these important receptor proteins. […] Amongst the dopamine receptors (DARs), the D2 is arguably one of the most validated drug targets in neurology and psychiatry. For instance, all receptor-based antiparkinsonian drugs primarily work via stimulating the D2 DAR, whereas all FDA-approved antipsychotic agents are antagonists of this receptor. The D2 DAR is also therapeutically targeted in other disorders such as restless legs syndrome, tardive dyskinesia, Tourette's syndrome, and hyperprolactinemia.
To this end, a miniaturized qHTS screen was developed to be screened against the Molecular Libraries Small Molecule Repository (MLSMR). This assay seeks to identify potentiators against the D2 DAR.
NIH Molecular Libraries Probe Production Network [MLPCN]
NIH Chemical Genomics Center [NCGC]
PI Name: David Sibley, National Institutes of Neurological Disorders and Stroke
DiscoveRx D2 cells were thawed from frozen stock and seeded at 2,100 cells/ 3 uL/well media (DiscoveRx Plating Reagent 2) with MultiDrop Combi dispenser (Thermo Scientific, Logan, UT) onto white tissue culture treated 1536-well Aurora plates (Brooks Automation, Chelmsford, MA) and allowed to attach overnight at 37 deg C, 5% CO2. Next, 23 nL/well of compound solutions in DMSO were added with a pintool transfer (Kalypsis, San Diego, CA). As the positive control, 1 uL/well dopamine (EC100, 57 uM final concentration) diluted in buffer (HBSS + 10 mM HEPES + SMB + 0.1 %Tween-20) was dispensed to 1 column of each plate. EC20 (Dopamine at 50 nM final concentration) was dispensed to the rest of the plate except columns 1 &2 which were used as negative control (EC=0, buffer only), 1 uL/well as well. The cells were stimulated by compounds and dopamine for 90 minutes at 37 deg C, 5% CO2, after which 1.5 uL/well of DiscoveRx detection reagent was added with BioRAPTR FRD dispenser. The detection reagent was prepared by mixing of Galacton Star Substrate, Emerald II solution and PathHunter buffer (supplied by the assay kit) together at 1:5:19 proportion accordingly just prior to dispensing. The plates were incubated at ambient temperature for 1 hour and then the luminescent signal was read on ViewLux plate reader (PerkinElmer, Waltham, MA).
As to `COC(=O)[C@]1(C)N[C@H](c2ccc(-c3ccc(Cl)c(Cl)c3)cc2)[C@@H]2C(=O)N(C)C(=O)[C@@H]21`, the potentiation is -3.41%.
For `CCOC(=O)C1(Cc2cccc(OC)c2)CCN(Cc2csc(C(C)=O)c2)CC1`, the potentiation is -21.6%.
In the case of `COc1cccc2oc(CCc3ccccc3)cc(=O)c12`, the potentiation was -6.37%.
As for `Cc1ccc2c(c1)C(O)(CC(=O)c1cccnc1)C(=O)N2` (stereo not given), the potentiation was -30%.
On to `COc1ccc(C(=O)O/N=C(\N)Cc2ccc(Cl)cc2Cl)cc1OC`, for which the potentiation was 94.6% (active).
For `Cc1ccc(NC(=O)CN(C)S(=O)(=O)c2cnc[nH]2)cc1C`, the potentiation was -13%.
Next, `CC(C)c1ccc(NC(=O)COC(=O)c2ccc(CN3CCCC3=O)cc2)cc1`: 0.762%.
For the compound `COc1ccc(S(=O)(=O)NC2(C(F)(F)F)N=C3SCCN3C2=O)cc1` (stereo not given), the potentiation was -9.42%.
Next, `N#Cc1ccc(COC(=O)Cn2nnc(-c3ccccc3)n2)cc1`: -0.341%; `O=C(OCC(=O)N(CCc1ccccc1)Cc1ccccc1)c1ccccc1[N+](=O)[O-]`: -22.2%.
Turning to `CCCN(CCc1ccccc1)C1CCc2c(O)cccc2C1` (stereo not given), the potentiation is 99% (active).
Turning to `COc1ccc(-c2csc(C(O)c3cccc(Cl)c3)n2)cn1` (stereo not given), the potentiation is -10.4%.
Next, `CCCN(CC1CC1)C(=O)COC(=O)c1ccc(C)cc1O`: -24.9%.
As for `Cc1cccc(CNC(=O)c2sc(=O)n(Cc3ccccc3C)c2C)c1`, the potentiation is -5.51%.
Take `COCCCNC(=O)Cn1c(=O)n(Cc2ccccc2Cl)c(=O)c2cc(OC)c(OC)cc21`: the potentiation is -14.1%.
Next, `CCc1nc2ccc(C(=O)N(C)CCN(C)C)cn2c1N(CC)CCOC`: -8.24%; `N#C/C(=C\c1ccccc1C(F)(F)F)C(=O)Nc1ccccc1F`: 57.7% (active); `CCC(C)CCN1CCN=C1N(C)C` (stereo not given): -8.79%.
For the compound `CCNC(=O)C1(C)CCN(C(=O)c2ccccc2)C1` (stereo not given), the potentiation is -7.31%.
For the compound `NC(N)=Nc1nc(-c2ccccc2)c2cc(Cl)ccc2n1`, the potentiation is -62.5%.
Next, `CS(=O)(=O)c1sc(C(=O)NC(=S)Nc2ccc(OC(F)(F)F)cc2)c2c1C=CCC2`: -5.92%; `Oc1ccc(-c2onc3ccc(Cl)cc23)cc1`: 50.4% (active); `Cc1cc(N2CCCC2=O)cc(C)c1S(N)(=O)=O`: -18.2%.
In the case of `COc1ccc(CN(C(=O)CSc2nnc(-c3ccc(OC)c(OC)c3)o2)c2ccc(F)cc2)cc1`, the potentiation is -14.5%.
As to `CC1(C)CC(=O)C=C(NCCN2CCNCC2)C1`, the potentiation is -7.29%.
Regarding `CSc1ncnc2c1ncn2CCCNCc1cccs1`, the potentiation was 0.128%.
Turning to `CCN(CC)P(=O)(Nc1ccc(SC(F)F)cc1)c1ccc(N(C)C)cc1NC(=O)c1ccco1` (stereo not given), the potentiation was -7.82%.
`Nc1nc(CSc2nnnn2-c2ccccc2)nc(Nc2ccccc2)n1`: the potentiation was 4.76%.
Turning to `CC1(C)CC(=O)C(C=NCc2cccnc2)=C(O)C1`, the potentiation was 0.0734%.
Regarding `COC(=O)c1cc(Oc2ccc(S(=O)(=O)N3CCOCC3)cc2[N+](=O)[O-])cc(C(=O)OC)c1`, the potentiation was -0.101%.
As to `O=C(NCc1ccccc1)C(c1ccccc1)N(C(=O)c1csnn1)c1ccc(F)cc1` (stereo not given), the potentiation was 0.0815%.
The same measure for `CN(CC(=O)Nc1c(Cl)cccc1Cl)C(=O)CC1OC(=O)c2ccccc21` (stereo not given): -2.61%; for `Cc1csc(NC(=O)C2CCCN2C(=O)OCC(C)C)n1` (stereo not given): -5.09%; for `O=C(c1cccnc1)N(Cc1ccccc1)C(=O)c1cccnc1`: -3.67%.
On to `COc1ccc(CCNCc2c(-c3ccccc3)n(C)c3ccccc23)cc1`, for which the potentiation is -20.4%.
For the compound `COc1cccc(N=c2oc3c(C)ncc(CO)c3cc2C(N)=O)c1`, the potentiation is -0.831%.
On to `CC(C)c1ccc(Nc2ncccc2C#N)cc1`, for which the potentiation was -6.55%.
Next, `CC(C)(C)C1CCc2c(sc3nc(SCC(N)=O)nc(N)c23)C1` (stereo not given): 58.8% (active).
In the case of `O=C(Nc1ccnn1C1CCN(C/C=C/c2ccc(F)cc2)CC1)C1CCCC1`, the potentiation is -11%.
Next, `O=C1CSC(c2cccc(F)c2)N1c1ccc(O)cc1` (stereo not given): -4.16%.
Regarding `COC(=O)CNC(=O)c1ccccc1[N+](=O)[O-]`, the potentiation is -2.49%.
As for `CC1C=CCC2C(=O)N(c3cccc(C(=O)N4CCCCCC4)c3)C(=O)C12` (stereo not given), the potentiation is -12.1%.
As to `COc1ccc(O)c(C(=O)c2cnc3onc(C(C)C)c3c2)c1`, the potentiation was 54.9% (active).
Turning to `COC(=O)c1cccnc1NC(=S)NC(C)C`, the potentiation was 2.31%.
With `C=CCSc1ccc(S(=O)(=O)N2CCN(C)CC2)cn1`, the potentiation is -3.17%.
Consider `COC(=O)C(NC(=O)c1ccc(OC)cc1)(Nc1ncc(S(=O)(=O)c2ccc([N+](=O)[O-])cc2)s1)C(F)(F)F` (stereo not given), for which the potentiation was 65.4% (active).
On to `S=C(Nc1cccc(Cl)c1)Nc1ccc2cn[nH]c2c1`, for which the potentiation is 60.4% (active).
Consider `CC1=C(C(=O)N(C(C)C)C(C)C)CC(CC(=O)NCCCCc2ccccc2)C(=O)N1CCC1=CCCCC1` (stereo not given), for which the potentiation was -4.46%.
With `CC1CCN(C(=S)c2cccc([N+](=O)[O-])c2)CC1`, the potentiation is -3.98%.
Regarding `CCOCC(=O)Nc1ncc(S(=O)(=O)c2ccc([N+](=O)[O-])cc2)s1`, the potentiation was 24.1%.
In the case of `COc1ccc(N(CC(=O)NC2CCCCC2)C(=O)CNC(=O)c2ccco2)c(OC)c1`, the potentiation was -8.59%.
On to `O=C(Nc1ccccc1F)c1ccccc1-c1ccc(C(F)(F)F)cc1`, for which the potentiation was -15.1%.
On to `COCCCn1c(C(=O)NC2CCCCC2)cc2c(=O)n3cccc(C)c3nc21`, for which the potentiation is -4.49%.
With `Cc1cc([N+](=O)[O-])nn1CC(=O)Nc1ccc(Cc2ccncc2)cc1`, the potentiation was -10.7%.
`CC1(C)C(=O)CCC2(C)C1=CCC1C2C(=O)CC2(C)C1CCC2(O)C(=O)CO` (stereo not given): the potentiation is -30.8%.
As for `O=C(COc1ccc(/C=N/NC(=O)c2ccc(O)cc2)cc1)Nc1ccc([N+](=O)[O-])cc1`, the potentiation was -4.2%.
With `CC1(C)NC(=O)N(CC(=O)Nc2cc(C(F)(F)F)cc(C(F)(F)F)c2)C1=O`, the potentiation is 1.66%.
Take `COc1ccc(C(=O)C[n+]2ccc(N)c(C)c2C)cc1`: the potentiation is -3.23%.
The same measure for `CCOC(=O)CN(C(=O)COc1nc(C)cc(C)c1C#N)c1ccc(Cl)cc1`: -3.59%.
`COc1cc(C(=O)N2CCN(S(=O)(=O)c3ccc(C(C)C)cc3)CC2)ccc1OCC(=O)N1CCOCC1`: the potentiation is 0.615%.
Regarding `CN1OC[C@@H]2CN(C(=O)C(C)(C)C)[C@H](c3ccc(-n4ccnc4)cc3)C[C@@H]21`, the potentiation is -5.65%.
Next, `CCN(c1cccc(C)c1)S(=O)(=O)c1ccc(-c2coc(C)n2)cc1`: -22%.
For the compound `Cc1c(C=O)c2ccccn2c1C(=O)c1ccncc1`, the potentiation was 13.6%.
As to `O=C1NC(c2ccc(-c3ccccc3[N+](=O)[O-])o2)C(C(=O)c2ccc(Cl)cc2)C(O)(C(F)(F)F)N1` (stereo not given), the potentiation was 55.4% (active).
Next, `COc1ccc(C(=O)n2nc(-c3ccc(Cl)cc3)nc2N)cc1OC`: -7.87%.
`CSc1ncnc2c1ncn2CC(=O)C1CCC2C3CCC4=CC(=O)CCC4(C)C3CCC12C` (stereo not given): the potentiation was -2.03%.
The same measure for `CC1=C(C(=O)N(C(C)C)C(C)C)CC(CC(=O)NCC2CCCCC2)C(=O)N1Cc1ccccc1` (stereo not given): 1.77%.
For `O=C(Nc1ccc2cn[nH]c2c1)c1ccc(S(=O)(=O)N2CCOCC2)cc1`, the potentiation was -3.76%.
`O=C(N/N=C/c1ccc([N+](=O)[O-])cc1)c1c[nH]c2ccccc12`: the potentiation was 64.1% (active).
As for `Cc1c2cn[nH]c(=O)c2c(C)n1Cc1ccc(F)cc1`, the potentiation was -5.05%.
Regarding `Cc1ccc(N(CC(=O)NCC2CCCO2)C(=O)CNS(=O)(=O)c2ccc(Cl)cc2)cc1` (stereo not given), the potentiation was 0.715%.
In the case of `CC(OC(=O)c1ccccc1NCCO)C(=O)Nc1ccnn1C(C)C` (stereo not given), the potentiation is -3.07%.
For the compound `C=C(C)CSc1nc(N)c2c3c(sc2n1)CCC3`, the potentiation was -7.64%.
Consider `CCOc1ccc(OCC(=O)OC(C)C(=O)NC2CCCCC2C)cc1` (stereo not given), for which the potentiation was -13.2%.
Regarding `Cc1ccccc1NC(=O)c1nn(-c2ccc(F)c(F)c2)ccc1=O`, the potentiation was -20.8%.
Take `O=C(Cc1c[nH]c2ccccc12)N/N=C/c1cccc(F)c1`: the potentiation was -9.63%.
Take `CCCCN1C(=S)NC[C@@H]1C(C)CC` (stereo not given in full): the potentiation is -1.6%.
For the compound `COc1ccc(S(=O)(=O)N2CCN(CC(=O)N3CCOCC3)CC2)cc1OC`, the potentiation was -5.65%.
Next, `CC(C)Cc1nnc(NC(=O)CCC(=O)Nc2ccc3cn[nH]c3c2)s1`: -12.9%.
In the case of `CC(=O)NC(C)(C)C1CC=C(C)/C(=N\O)C1` (stereo not given), the potentiation was -2.42%.
With `CCN(CC)S(=O)(=O)c1ccc(-c2cn3ccc(C)cc3n2)cc1`, the potentiation is 56% (active).
The same measure for `Cc1ccc(S(=O)(=O)N2CCN(C(=O)c3cc(S(=O)(=O)N4CCOCC4)ccc3F)CC2)cc1`: 0.45%; for `N/C(=N\OC(=O)Cc1ccccc1[N+](=O)[O-])c1ccc(Br)cc1`: 18.7%; for `Cc1coc2c(O)cc3c(c12)OC1(N2CCCCC2)C(=O)NCCCC31` (stereo not given): 70.8% (active).
Regarding `N#Cc1cccc(CSc2nnc(CCCO)n2-c2ccccc2)c1`, the potentiation was -7.69%.
Turning to `CC(C)Nc1nnc(SC(C)C(=O)N(C)C2CCCCC2)s1` (stereo not given), the potentiation was -2.23%.
Next, `O=C(Nc1ccccc1F)c1ccc(Cn2cc(Br)cn2)cc1`: -6.63%; `C=CCn1c2c(c3ccccc31)CCC2`: -5.75%; `CC(C)(C)N1C(=O)c2c(C(=O)OCc3ccccc3)[nH]c(-c3ccccc3)c2C1=O`: -2.35%.
For the compound `CC(C)S(=O)(=O)c1csc(NC(=O)Nc2ccc(Cl)cc2)c1Cl`, the potentiation is -6.65%.
